# Screening results as filed in PubChem.
# In the library only some 2.6% were active in any assay of this set; here they are far more common.
# Cruzain inh Det – blocks cruzain activity in presence of Triton detergent. P25779. purified cruzain, Z-FR-AMC fluorescence, 0.01% Triton. Potency, µM, without a hit: max response, negative = inhibition, actives largely listed as inhibitors. 200,000 compounds, 0.43% hits. AID 1478;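 further: plate controls were neutral wells for no effect and buffer without enzyme for full effect; nearly all actives have a fitted effect of over 40% in size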
# Target sequence (P25779 123-467 limits assumed): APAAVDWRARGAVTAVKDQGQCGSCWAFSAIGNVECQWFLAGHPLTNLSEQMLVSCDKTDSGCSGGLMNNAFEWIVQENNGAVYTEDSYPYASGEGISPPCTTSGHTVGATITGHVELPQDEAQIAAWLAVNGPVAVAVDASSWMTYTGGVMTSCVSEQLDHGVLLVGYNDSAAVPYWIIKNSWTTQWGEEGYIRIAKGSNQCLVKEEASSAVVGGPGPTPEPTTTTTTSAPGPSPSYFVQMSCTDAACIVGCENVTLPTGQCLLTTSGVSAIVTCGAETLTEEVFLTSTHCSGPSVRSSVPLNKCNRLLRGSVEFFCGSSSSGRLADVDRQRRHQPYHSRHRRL
#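 Sodium acetate buffer (100 mM, pH 5.5) containing 5 mM DTT and 0.01% Triton X-100 hosted 1.5 nM cruzain and test compound for 15 min at room temperature. Cleavage of 2 uM Z-FR-AMC was then tracked by fluorescence.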
# Cruzain inh noDet – blocks cruzain activity in detergent-free assay; AID 1476; Potency, µM, for inactives: max response, negative = inhibition, most hits filed as inhibitors; P25779; purified cruzain, Z-FR-AMC fluorescence, no detergent; 200,000 compounds, 2.3% hits;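 further: plate controls were enzyme without inhibitor for no effect and buffer without enzyme for full effect; nearly all actives have a fitted effect of over 40% in size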
#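 Detergent-free condition (0.00005% Triton X-100) in acetate buffer pH 5.5 with DTT. 1.5 nM enzyme and compound were pre-mixed 15 min, then 2 uM Z-FR-AMC substrate added; reaction progress from fluorescence change between first and third reads (60 s).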
# The depositor's hits bear a star; ? = inconclusive; ! = not active in a repeat. The call rests on the fitted dose curve; in most records, active means well fitted curve in the direction sought with a large enough effect; inconclusive means small, poorly fitted or top-dose-only effect, or another doubt; inactive means no such curve, though single readings can be large; an effect the other way counts as inactive or inconclusive. Potency means the concentration at half of the fitted maximal effect.
SMILES,Cruzain inh Det,Cruzain inh noDet
Cc1ccc(OCc2nc(-c3ccc(C(=O)N4CCN(c5ccc(Cl)cc5)CC4)cc3)oc2C)cc1,-1%,-8%
O=C(Nc1nc(-c2ccc(Br)cc2)ns1)c1ccc(F)cc1,-1%,1%
Cc1ccc(O)c(C(=O)c2cnc3c(c2)CN(C)C(=O)N3)c1,-4%,-12%
CN(C)c1nc(N(C)C)nc(N(C)C)n1,4%,-2%
CCOC(=O)c1sc(-c2ccccc2)cc1N,-12%,-8%
Cc1cccc(/C=C2\CS/C(=C\c3cccc(C)c3)C2=O)c1,-2%,25µM*
O=C(Cc1cc(=O)oc2cc(O)ccc12)NCC1CCC(C(=O)O)CC1 (stereo unspecified),25µM*,-87%
O=C(COC(=O)CCC1CCCC1)Nc1nc2c(F)c(F)c(F)cc2s1,-4%,10µM*
CCC(CC)c1nnc(NC(=O)c2cccc(S(=O)(=O)N3CCc4ccccc43)c2)s1,-2%,?
CC(C)C(=O)c1cc2c(cc1NC(=O)c1ccccc1F)OCCO2,-9%,?
Cc1ccc(OCC(=O)Nc2ccc(S(=O)(=O)N(Cc3ccccc3)c3ccccc3)cc2)cc1,2%,7.9µM*
Cc1ccc2nc(/C(C#N)=C/c3cccc(Br)c3)[nH]c2c1,-2%,20µM*
C=CCn1cc(/C=N\NC(=O)c2cc3c(ccc4ccccc43)o2)c2ccccc21,0%,16µM*
Cc1ccc(CNC(=O)c2cnc3c(-c4ccccc4)c(C)nn3c2C)o1,-5%,-6%
COc1cccc(C2=NS(=O)(=O)N(C)C(C(=O)Nc3ccccc3SC)=C2)c1,-1%,13µM*
COc1cc(NC(=O)CCn2nc(C)c(S(=O)(=O)N3CCCCC3)c2C)cc(OC)c1OC,2%,5%
Cc1ccc(-n2nnc(-c3nc(-c4cccs4)no3)c2N)cc1C,0%,8%
Cc1cc(C)c(NC(=O)Cn2c(=O)n(CCc3ccccc3)c(=O)c3ccccc32)c(C)c1,-3%,-6%
Nc1nc(NCc2ccccc2)nc(Nc2ccc(F)cc2)c1[N+](=O)[O-],-4%,7.9µM*
COC(=O)c1c(NC(=O)CN(c2ccccc2)S(C)(=O)=O)sc2c1CCCC2,-6%,?
Cc1cc(C)nc(N/N=C/c2ccccc2OCc2ccc([N+](=O)[O-])cc2)n1,-4%,-16%
COc1cc2c(cc1NC(=O)CSCC(=O)O)oc1ccccc12,-5%,-19%
O=c1cc(-c2ccccc2)c2ccc(O)c(CN3CCCCC3)c2o1,-15%,?
CS(=O)(=O)N1CCc2cc(-c3csc(NC(=O)Cc4ccccc4)n3)ccc21,-1%,?
CCc1cc2c(=O)nc3n(c2s1)Cc1ccccc1/C3=C(/O)c1ccc(F)cc1,-1%,?
SMILES,Cruzain inh Det,Cruzain inh noDet
COc1ccc(Br)c(/C=N/NC(=O)COc2ccc(-c3ccccc3)cc2)c1,-2%,20µM*
COc1ccc(/C=C/C(=O)NCC(=O)N/N=C/c2cc(Br)ccc2OCc2ccccc2)cc1,3%,6.3µM*
CNc1ncc(C(=O)c2ccc(Cl)c(Cl)c2)s1,-9%,-11%
COc1ccc(-n2c(=O)c(CCc3ccccc3)nc3cnc(N(C)C)nc32)cc1,1%,-1%
O=c1c2sc3ccccc3c2n(Cc2cccc(Cl)c2)c(=O)n1Cc1ccccc1,-1%,?
Cc1ccc(NC(=O)Cn2c(=O)c(C(F)(F)F)nc3ccccc32)cc1C,2%,-3%
CC(C)(C)C1CCc2onc(C(=O)Nc3cccc(O)c3)c2C1 (stereo unspecified),0%,5%
O=[N+]([O-])c1ccc(N/N=C/c2cn(Cc3ccc(F)cc3)c3ccccc23)nc1,-9%,7.9µM*
CCNc1cc2oc(=O)c(CN3CCOCC3)c(C)c2cc1C,28µM*,?
Cc1cc(C(=O)CSc2nnnn2-c2ccccc2)c(C)n1-c1ccc2c(c1)OCO2,-3%,3.2µM*
COc1ccc(-c2[nH]n(-c3ccc([N+](=O)[O-])cc3)c(=O)c2C=NCc2ccc(F)cc2)cc1,-6%,25µM*
CCOC(=O)c1cnc(NCc2ccc(OC)cc2OC)c2ccccc12,-9%,?
CC(=O)N1c2ccc(S(=O)(=O)N3CCCCCC3)cc2CC1C(=O)NCc1ccccc1 (stereo unspecified),1%,1%
CCOc1cc(C#N)c(-n2nnc3c(sc4nc(C)cc(C)c43)c2=O)cc1OCC,1%,-3%
O=C(CN1C(=O)c2cccnc2Sc2ccccc21)Nc1cc(F)ccc1F,-4%,-5%
CCC(C)n1c(=N)c(C(=O)NCc2ccccc2)cc2c(=O)n3cc(C)ccc3nc21 (stereo unspecified),-4%,19%
CCOc1ccc2nc(N3C(=O)/C(=C/c4ccccc4)NC3=S)sc2c1,-2%,13µM*
Cn1c(C(=O)Nc2ccc3c(c2)OCO3)cc2sccc21,-6%,25µM*
COc1cc(NC(=O)CN2C(=O)C(c3ccc(C)cc3)=NC23CCCCC3)cc(OC)c1,-8%,-5%
CCCc1nc(C(C)(C)O)c(C(=O)OCc2oc(=O)oc2C)n1Cc1ccc(-c2ccccc2-c2nn[nH]n2)cc1,-1%,?
O=C(CCc1ccc(S(=O)(=O)N2CCCCC2)cc1)c1nnc(-c2ccccc2)o1,-3%,25µM*
O=C(Nc1c(C(=O)N2CCN(c3ccccc3F)CC2)oc2ccccc12)c1ccccc1F,-5%,20µM*
CCNc1ccc(C(=O)N/N=C/c2c(C)nn(-c3ccccc3)c2N2CCCC2)cc1[N+](=O)[O-],-10%,6%
O=C(c1ccc(Cl)c(Cl)c1)c1cnc(Nc2ccccc2)s1,5%,20µM*
Cc1ccc(S(=O)(=O)N2CCOCC2)cc1NC(=O)COC(=O)CNC(=O)c1ccc(C(C)(C)C)cc1,-2%,?
SMILES,Cruzain inh Det,Cruzain inh noDet
O=C1c2[nH]nc(-c3ccccc3O)c2C(c2cccc(OCc3ccccc3)c2)N1CCCO (stereo unspecified),-2%,-14%
O=C(CCN1CCOCC1)c1ccc2c(c1)OCCO2,-23%,-14%
CN1CCc2nc3sc(C(=O)c4ccc(F)cc4)c(N)c3cc2C1,-6%,-1%
C=CCCC(=O)Nc1nc(C)c(-c2csc(Nc3cc(Cl)ccc3OC)n2)s1,-4%,16µM*
CCOc1cc(/C=N/NC(N)=O)cc(Br)c1OCC(=O)Nc1cccc2ccccc12,-3%,6.3µM*
O=C1C(=O)N(C2CCN(S(=O)(=O)c3ccccc3)CC2)CCN1Cc1ccccc1,3%,-9%
O=C(NC1CCCCCC1)C1c2ccccc2C(=O)N1Cc1ccccc1Cl (stereo unspecified),-1%,-11%
N#C/C(=C\c1cn(Cc2ccc(C#N)cc2)c2ccccc12)C(=O)NCc1cccs1,-3%,?
Cc1cccc(S(=O)(=O)c2c(N)n(/N=C/c3ccco3)c3nc4ccccc4nc23)c1,-5%,-22%
O=C(CSc1nc(O)cc(=O)[nH]1)Nc1ccc2c(c1)CCC2,-11%,16µM*
CC1=CN2C(=N)/C(=C/c3ccco3)C(=O)N=C2S1,-8%,-9%
Oc1c(C=C2N=c3ccccc3=N2)sc(=S)n1-c1ccc(F)cc1,-6%,20µM*
CCCCn1c(=O)c2[nH]c(C34CC5CC(CC3C5)C4)nc2n(CCCO)c1=O,-1%,6%
O=C(N/N=C/c1ccccc1Cl)c1n[nH]c2c1CCCC2,0%,25µM*
COc1ccc(OC)c(S(=O)(=O)NCCc2csc3nc(-c4ccccc4)nn23)c1,-3%,2%
CCCCNC(=O)CCCn1c(=O)c2ccccc2n(Cc2cccc(Cl)c2)c1=O,-2%,2%
